# Bioassay records as filed in PubChem BioAssay.
# Most compounds without a hit are left out; they make up all but 2.4% or so of the library.
# D2 PAM-1: positive allosteric modulators of human D2 dopamine receptor; 340,000 tested, 0.34% active; AID 485347; P14416; potentiation, % at 10 µM; HEK293 T-REx D2, calcium flux, EC20 dopamine potentiation;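 active means potentiation over 3 SD above the plate norm, cut at about 30% in these data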; further: 0% is about no effect
# Target sequence (P14416 whole entry, looked up): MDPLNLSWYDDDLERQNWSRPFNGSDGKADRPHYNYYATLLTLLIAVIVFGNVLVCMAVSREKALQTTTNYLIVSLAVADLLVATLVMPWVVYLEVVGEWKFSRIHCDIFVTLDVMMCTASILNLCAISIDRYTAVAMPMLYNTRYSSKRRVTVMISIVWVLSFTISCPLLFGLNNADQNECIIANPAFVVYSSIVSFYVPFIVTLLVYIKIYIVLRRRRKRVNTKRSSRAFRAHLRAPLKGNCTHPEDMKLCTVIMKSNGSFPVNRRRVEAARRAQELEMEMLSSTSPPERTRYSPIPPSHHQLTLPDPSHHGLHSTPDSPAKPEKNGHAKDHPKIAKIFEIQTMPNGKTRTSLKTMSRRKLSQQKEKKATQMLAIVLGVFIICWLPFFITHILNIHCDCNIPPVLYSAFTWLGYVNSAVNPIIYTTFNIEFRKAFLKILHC
#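 Primary screen. Calcium kinetics in induced HEK293 T-REx D2 cells: compound pre-addition 180 s, EC20 dopamine, 180 s more.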
# D2 ag-1: activates the human D2 dopamine receptor | P14416 | DiscoveRx PathHunter D2 beta-arrestin, luminescence, 90 min; 100% = 57 uM dopamine signal | activation, % (no concentration beside the values) | 360,000 tested, 0.084% active | AID 624465; in the data active means activation above about 40%; inconclusive means between about 15% and that limit
#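 DiscoveRx PathHunter D2 beta-arrestin cells (2,100/well) attached overnight, then compound-stimulated 90 min at 37 C in HBSS/10 mM HEPES/0.1% Tween-20 buffer; beta-galactosidase complementation read by luminescence after 1 h at ambient temperature. Dopamine 57 uM final (EC100) as control.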
# D2 PAM-2: potentiates the human D2 dopamine receptor allosterically; P14416; DiscoveRx D2 beta-arrestin cells, luminescence, 90 min; 100% = 57 uM dopamine signal; potentiation, % (test concentration not listed); 360,000 tested, 0.23% active; in the data active means potentiation above about 50%; inconclusive means mostly about 30% to 49%
#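 PathHunter D2 cells, attached overnight at 37 deg C, received compound in DMSO plus dopamine at EC20 (50 nM final) for 90 min at 37 deg C. Beta-arrestin recruitment was read as luminescence after 1 h with detection reagent at ambient temperature.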
# D2 antagonist: D2 dopamine receptor (human) antagonism; inhibition, % at 10 µM; 340,000 tested, 2% active; P14416; HEK293 TREx D2 cells, calcium flux, dopamine EC80; in the data active means inhibition above about 30%; inactive means below that, where a call was filed; further: 0% is about no effect
#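 Tetracycline-induced HEK293 TREx cells expressing D2 receptor forced-coupled to calcium signalling, loaded with no-wash calcium dye. Compounds added and calcium flux read 180 s, then dopamine added at EC80 and read a further 180 s.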
# D2 ag-2: agonists of human D2 dopamine receptor; HEK293 T-REx D2 cells, calcium flux agonist mode; P14416; 340,000 tested, 0.53% active; activation, % at 2 µM;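 active means activation over 3 SD above normal in the single-dose calcium agonist read, cut at about 30% in these data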; further: 0% is about no effect
#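 In this primary screen, compounds producing a positive calcium signal within 180 s of addition to tetracycline-induced, force-coupled HEK293 Trex D2 cells are flagged; cells are dye-loaded with a no-wash calcium kit beforehand.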
# The depositor's hits bear a star; ? = inconclusive; / = no result given.
SMILES,D2 PAM-1,D2 ag-1,D2 PAM-2,D2 antagonist,D2 ag-2
CC(C)OP(=O)(c1ccc(N(C)C)cc1)C(O)c1ccncc1 (stereo not drawn),5.3,-0.7,-2.1,31.7*,0.2
Brc1ccc(-c2cn3c(n2)CCc2ccc4cccnc4c2-3)cc1,32.4*,2.9,-12.1,-6.3,-0.5
CCc1ccc(N2CC(C(=O)Nc3nc4ccc(S(C)(=O)=O)cc4s3)CC2=O)cc1 (stereo not drawn),-11.3,-2.2,-2.7,36.6*,0.3
COc1ccc(C(C)(NC(C)=O)c2nc(-c3ccc(F)c(Cl)c3)cs2)cc1 (stereo not drawn),/,4.3,-2.9,/,/
CCCCNC(=S)Nc1ccc(Cl)cc1,-3.1,-3.0,-20.7,4.4,1.1
Cc1cc(C)c(NC(=O)CSCc2c(C)noc2C)c(C)c1,6.5,-3.2,-11.6,49.1*,0.3
COc1ccc(C(C)=O)cc1CC(=O)Nc1cccc(S(=O)(=O)N2CCOCC2)c1,-10.5,-2.4,-1.5,32.8*,0.4
COc1cc2ccnc(Cc3cccc(OC)c3OC)c2cc1OC,0.3,15.0,55.3*,-4.3,1.4
COc1cccc2sc(N(CCN(C)C)C(=O)/C=C/c3cccs3)nc12,-18.9,0.7,-22.2,-6.4,0.3
COc1ccc(-c2ccc(-c3noc(-c4ccccc4)n3)c(OC)n2)cc1,-6.9,-2.3,-12.5,31.3*,0.7
O=C(Cc1noc2ccccc12)NNC(=S)Nc1ccc(Cl)cc1,18.2,-8.8,-11.6,48.4*,0.0
O=C(CN1CCN(C(c2ccccc2)c2ccccc2)CC1)N1CCN(c2ccccc2)CC1,-14.8,-6.3,-32.0,-10.1,-0.6
O=C(O)Cc1ccc(NC2(c3ccccc3)C(=O)c3ccccc3C2=O)cc1,-9.3,/,/,/,/
COc1cc(Cl)c(CC(=O)c2c[nH]c3ccccc23)cc1OC,-3.2,4.1,-4.5,32.5*,0.8
Cc1ccc(N(CC(=O)NCCSc2nc3ccccc3s2)S(=O)(=O)c2ccccc2)c(C)c1,5.8,0.9,15.7,55.1*,0.5
CC1=C(C(=O)Nc2ccc(C)cc2C)C(c2ccc(Br)cc2)n2ncc(C(=O)Nc3cccc(C)c3)c2N1 (stereo not drawn),/,/,/,/,-0.8
COc1cc(C)c(S(=O)(=O)NCc2ccc3c(c2)OCO3)cc1C,-19.3,-3.5,-7.6,31.7*,-0.4
O=C(Nc1ccc2c(c1)OCCO2)c1cccc2nc3ccccc3nc12,34.3*,-2.7,-2.4,-28.4,0.1
Cc1c(NC(=O)COc2ccc3ccccc3c2)c(=O)n(-c2ccccc2)n1C,34.7*,-3.4,-3.1,7.4,-0.4
COc1ccc(C(C)=O)c(Oc2cc(NN3CCCCC3)c([N+](=O)[O-])cc2[N+](=O)[O-])c1,1.3,-2.7,-59.9,-21.0,-1.3
CSCCC(NS(=O)(=O)c1ccc2c(c1)oc(=O)n2C)C(=O)NCc1cccs1 (stereo not drawn),-8.5,2.5,-0.7,3.8,-0.5
CC(C)c1ccc(NC(=O)CN2C(=O)C3(SCC(=O)N3c3ccc(F)cc3)c3ccccc32)cc1 (stereo not drawn),3.5,/,/,/,-0.7
COc1cc(NC(=S)N2CCN(c3ccccn3)CC2)c(OC)cc1Cl,-8.5,7.3,-3.5,12.1,34.2*
CCN(C1CCCCC1)S(=O)(=O)c1ccc(S(=O)(=O)NCc2ccncc2)cc1,/,6.9,-3.3,/,/
C=CCNc1nc(SC)nc2ccsc12,-3.5,-0.7,-17.6,31.9*,0.3
SMILES,D2 PAM-1,D2 ag-1,D2 PAM-2,D2 antagonist,D2 ag-2
Cn1c(CN2CCCC2)nc2cc(NS(=O)(=O)c3ccccc3)ccc21,-24.7,-3.4,-29.9,67.4*,-0.6
Cc1ccccc1OCCN1CCC(Cc2ccccc2)CC1,-27.0,-2.9,-20.3,46.3*,-0.3
O=C(CNC(=O)c1ccc(Cl)c([N+](=O)[O-])c1)OC1CCCCC1=O (stereo not drawn),0.9,-2.5,-23.9,16.1,-0.4
CCOc1ccccc1/C=N/NC(=O)C[n+]1ccccc1,-16.5,-4.9,-19.1,33.2*,-0.6
COc1ccc(OCC(=O)Nc2ccc3c(c2)nc(CCN2CCN(c4ccccn4)CC2)n3C)cc1,/,6.8,-17.8,/,/
CCc1ccc(C2c3c(oc4ccc(F)cc4c3=O)C(=O)N2CCc2ccc(OC)cc2)cc1 (stereo not drawn),2.4,/,/,/,0.2
CCc1ccc(CCC(=O)Nc2ccc(Cl)cc2)o1,-11.7,1.1,-5.0,41.5*,-1.0
COc1ccc(-c2[nH]c(-c3ccc(OC)c(OC)c3)nc2SCC(=O)Nc2ccccc2)cc1,-10.6,/,/,/,/
O=C(OCn1nnc2ccccc2c1=O)C1CCN(S(=O)(=O)c2cccs2)CC1,73.9*,-3.6,-2.5,-11.1,-1.0
COc1cc(CNCc2ccccc2)c(Br)cc1OC1CCCC1,-26.5,-2.7,-21.8,50.9*,-1.2
CCN(CC)C(=O)C1CCCN(c2ncnc3c2c(-c2ccccc2)cn3-c2cccc(C)c2)C1 (stereo not drawn),7.3,/,/,/,0.4
CCOC(=O)C1CCCN(C(=O)c2ccccc2SCCOC)C1 (stereo not drawn),-0.5,3.0,-1.3,30.3*,0.2
O=C(CCn1c(=O)sc2ccccc21)NCc1ccco1,-16.8,-9.5,-23.4,41.8*,0.3
O=C(CCc1nc2ccccc2c(=O)[nH]1)Nc1ccc(F)cc1,-3.6,-0.6,-21.3,15.8,-0.9
NS(=O)(=O)c1ccc(NC(=O)/C=C/c2cccc(Cl)c2)cc1,-11.0,6.2,-9.9,35.2*,0.2
COc1ccc(-n2nc(C(=O)Nc3cc(OC)c(OC)c(OC)c3)c(=O)n(C)c2=O)cc1,21.0,/,/,/,-2.5
CCc1nn(CC(=O)NCc2ccc(OC)cc2OC)c(=O)c2cc3c(OC)cccc3n12,/,/,/,/,2.2
CCCCCC(=O)Nc1cc(N(C)C)nc2ccccc12,-12.1,-9.1,-20.6,35.2*,-1.3
Cc1ccc(NC(=O)CN(C)S(=O)(=O)c2ccc3c(c2)n(C)c(=O)c(=O)n3C)c(C)c1,-0.4,-5.1,-6.2,0.5,-0.6
O=C(COC(=O)C1CC(O)CN1S(=O)(=O)c1ccc(Cl)cc1)c1ccccc1 (stereo not drawn),2.1,1.2,-16.0,-27.3,-1.1
Cc1nn(-c2ccccc2)c(C)c1C(=O)NCc1cccs1,-2.5,-1.8,2.6,-3.1,0.0
COc1ccccc1/C=C1\SC(=S)N(Nc2nc(C)cc(C)n2)C1=O,3.2,-1.7,-15.1,-13.2,0.5
CCOC(=O)c1cc2c(=O)n3ccccc3nc2n(CCOC)c1=NC(=O)C(C)(C)C,-11.3,-0.8,11.0,-14.3,0.3
C=CCc1ccccc1OCCNCCCOC,-22.0,-5.8,-32.2,69.1*,0.1
CCCNC(=O)Cn1c(=O)/c(=C\c2ccc(-c3ccc([N+](=O)[O-])cc3)o2)s/c1=C\C(=O)C(C)(C)C,-13.8,-1.6,6.6,53.8*,93.3*
COC(=O)c1c(-c2ccc(Cl)cc2)noc1N1CCN(c2ccccc2OC)CC1,9.5,/,/,/,-1.9
O=C(O)c1ccc(N2CCCS2(=O)=O)cc1,-0.7,-2.0,4.9,34.3*,-0.4
O=C(NNC(=O)c1cccc(C(F)(F)F)c1)c1ccc(-n2cnnn2)cc1,/,-0.9,-0.4,/,/
COc1ccc(NC(=O)CSc2nnc(C3CC3)n2C)cc1,-0.7,-0.8,-13.0,5.1,2.2
